For ten compounds, Potency results are on record in PubChem BioAssay (NCATS).

Records with an inconclusive call do not appear. Active and inactive are the calls of the source. The call rests on the fitted dose curve; in most records, active means well fitted curve in the direction sought with a large enough effect; inconclusive means small, poorly fitted or top-dose-only effect, or another doubt; inactive means no such curve, though single readings can be large; an effect the other way counts as inactive or inconclusive.

The nature of experiment [1]: P-glycoprotein substrates identified in KB-3-1 adenocarcinoma cell line, qHTS therapeutic library screen (AID 1346986). Further: nearly all actives have a fitted effect of over 60% in size.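 Further: potency is for cytotoxicity meaning loss of cell viability.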 The method, boiled down: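 KB-3-1 parental cells and P-gp-overexpressing KB-8-5-11 (colchicine omitted during assay) plated at 500 cells/well, dosed in dose-response, incubated 72 h at 37 degree C. CellTiter-Glo luminescence read; KB-8-5-11 also tested with tariquidar.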

The nature of experiment [2]: P-glycoprotein substrates identified in KB-8-5-11 adenocarcinoma cell line, qHTS therapeutic library screen (AID 1346987). Further: nearly all actives have a fitted effect of over 65% in size. The method, boiled down:
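P-gp-mediated resistance screen: KB-8-5-11 cells treated 72 h with compounds in dose-response. CellTiter-Glo viability.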
In general terms: In qHTS, concentration-response curves come from the screen itself.
Potency means the concentration at half of the fitted maximal effect.

Take `C=CC(=O)N1CC(N2CCN(C(=O)CNc3cc(C4CC4)c(Cl)cc3O)CC2)C1`: the Potency result in experiment [1] and in experiment [2] was “inactive” in each case.

`NC(=O)c1cccc2[nH]c(-c3ccc(C4CCCN4)cc3F)nc12` (stereo not given): the Potency entry in experiment [1] and in experiment [2] was “inactive” each time.

With `CN1c2c(nc(N)[nH]c2=O)NC[C@@H]1CNc1ccc(C(=O)N[C@@H](CCC(=O)O)C(=O)O)cc1`, the Potency result in experiment [1] and in experiment [2] was “inactive” throughout.

In the case of `CC(C)C[C@@H](N)C(=O)N[C@H]1C(=O)N[C@@H](CC(N)=O)C(=O)N[C@H]2C(=O)N[C@H]3C(=O)N[C@H](C(=O)N[C@H](C(=O)O)c4cc(O)cc(O)c4-c4cc3ccc4O)[C@H](O)c3ccc(c(Cl)c3)Oc3cc2cc(c3O[C@@H]2O[C@H](CO)[C@@H](O)[C@H](O)[C@H]2O[C@H]2C[C@](C)(N)[C@H](O)[C@H](C)O2)Oc2ccc(cc2Cl)[C@H]1O`, the Potency entry in experiment [1] and in experiment [2] was “inactive” each time.

Take `COc1cccc(OCCCN)c1-c1cc(Nc2cnc(C#N)cn2)n[nH]1`: the Potency in experiment [1] is 0.146 µM (active); in experiment [2], 1.3 µM (active).

For `C=CC(=O)Nc1cccc(Nc2nc(Nc3ccc(OCCOC)cc3)ncc2F)c1`, the figures for the Potency in experiment [1] and in experiment [2] were 11.6 µM (active) and 7.31 µM (active), respectively.

Turning to `C=C1C(=O)O[C@@H]2C[C@]3(C)[C@@H](CCC(C)O)[C@@H]3C[C@H]12` (stereo not given in full), the Potency entry in experiment [1] and in experiment [2] was “inactive” throughout.

Consider `CCOC(=O)CCNc1cc(N2CCc3ccccc3CC2)nc(-c2cccnc2)n1`, for which the Potency result in experiment [1] and in experiment [2] was “inactive” each time.

`O=C([C@@H](Cc1cccc(C(F)(F)F)c1)NS(=O)(=O)c1cc(F)c2c(c1)CCNC2)N1CCCC1`: the Potency entry in experiment [1] and in experiment [2] was “inactive” each time.

Consider `COc1ccc(NC(=O)C2C[C@H](C)CC[C@H]2C(C)C)cc1` (stereo not given in full), for which the Potency entry in experiment [1] and in experiment [2] was “inactive” in each case.
